Bioassay records as filed in PubChem.
A selection: hits, their analogues and other compounds. The true share with any hit is near 2.4%.
D2 antag: D2 dopamine receptor (human) antagonism; actives 2% (n = 340,000); P14416; inhibition, % at 10 µM; HEK293 TREx D2 cells, calcium flux, dopamine EC80; in the data active = inhibition above about 30%; inactive = below that, where a call was filed; also: 0% is about no effect
Target sequence (P14416 whole entry, looked up): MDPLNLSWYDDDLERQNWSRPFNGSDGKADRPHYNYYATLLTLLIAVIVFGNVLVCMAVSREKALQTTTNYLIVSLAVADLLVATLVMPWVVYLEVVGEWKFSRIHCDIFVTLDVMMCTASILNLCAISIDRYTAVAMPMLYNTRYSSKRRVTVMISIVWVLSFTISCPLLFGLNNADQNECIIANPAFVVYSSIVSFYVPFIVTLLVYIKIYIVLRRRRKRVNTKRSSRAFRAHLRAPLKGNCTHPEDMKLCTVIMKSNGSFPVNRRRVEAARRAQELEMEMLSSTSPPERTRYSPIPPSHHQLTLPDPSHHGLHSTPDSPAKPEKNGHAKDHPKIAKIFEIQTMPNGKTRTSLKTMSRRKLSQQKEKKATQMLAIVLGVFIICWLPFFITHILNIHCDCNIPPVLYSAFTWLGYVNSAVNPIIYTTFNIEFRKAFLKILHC
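In this primary screen, negative modulation is detected by tracking calcium flux after an EC80 dopamine challenge in inducible HEK293 T-REx D2 cells preexposed to test compound for 180 s.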
D2 PAM-1: positive allosteric modulators of human D2 dopamine receptor; DiscoveRx D2 beta-arrestin cells, luminescence, 90 min; 100% = 57 uM dopamine signal; potentiation, % (test concentration not listed); actives 0.23% (n = 360,000); AID 624464; in the data active = potentiation above about 50%; inconclusive = mostly about 30% to 49%
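PathHunter D2 cells, attached overnight at 37 deg C, received compound in DMSO plus dopamine at EC20 (50 nM final) for 90 min at 37 deg C. Beta-arrestin recruitment was read as luminescence after 1 h with detection reagent at ambient temperature.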
D2 PAM-2: D2 dopamine receptor (human) potentiation | P14416 | HEK293 T-REx D2, calcium flux, EC20 dopamine potentiation | potentiation, % at 10 µM | actives 0.34% (n = 340,000) | AID 485347;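 active = potentiation over 3 SD above the plate norm, cut at about 30% in these data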; also: 0% is about no effect
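Using a no-wash calcium dye in inducible, force-coupled HEK293 Trex cells expressing D2, we tracked fluorescence each second for 180 s after compound, then for 180 s after EC20 dopamine to detect augmented signalling.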
D2 ag-1: activates the human D2 dopamine receptor | P14416 | HEK293 T-REx D2 cells, calcium flux agonist mode | activation, % at 2 µM | actives 0.53% (n = 340,000) | AID 485358;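 active = activation over 3 SD above normal in the single-dose calcium agonist read, cut at about 30% in these data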; also: 0% is about no effect
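HEK293 Trex D2 cells, tetracycline-induced, o/n 30 C 5% CO2; no-wash Ca dye, RT 30–90 min; 10-cycle baseline, 23 nl cpd added, kinetic Ca read 180 s; agonist hits = positive Ca response.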
D2 ag-2: human D2 receptor agonism in beta-arrestin assay. P14416. DiscoveRx PathHunter D2 beta-arrestin, luminescence, 90 min; 100% = 57 uM dopamine signal. activation, % (test concentration not listed). actives 0.084% (n = 360,000). AID 624465; in the data active = activation above about 40%; inconclusive = between about 15% and that limit
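Agonist mode: compounds alone added to overnight-plated D2 PathHunter cells for 90 min at 37 C, with 57 uM final dopamine (EC100) defining full response. Beta-arrestin recruitment detected by chemiluminescent reagent, read after 1 h at ambient temperature.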
D3 ag: confirmation of human D3 dopamine receptor agonists, beta-arrestin | AID 720506 | shares compounds with D2 ag-1 | DiscoveRx D3 beta-arrestin cells, luminescence, 90 min | actives 4% (n = 2,300) | Potency, µM (doses to about 76.9 µM), for the others: at the highest dose activation, most hits filed as activators;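 also: potency is read from the fitted curve at half-maximal effect; 100% = dopamine control response; nearly all actives have a fitted effect of over 70% in size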
D2 ag-3: activates human D2 dopamine receptor in D3 counterscreen; DiscoveRx PathHunter D2 beta-arrestin, luminescence, 90 min; response scale: percent relative to full dopamine signal; shares compounds with D2 ag-1; actives 5.9% (n = 2,300); Potency, µM (top dose mostly 76.9 µM), inactives show at the top dose activation, most hits filed as activators; also: potency is read from the fitted curve at half-maximal effect; % of control where 0% means no effect; nearly all actives have a fitted effect of over 70% in size
The depositor's hits bear a star; ? = inconclusive; nt = no result shown. Unless noted, calls follow the shape of the dose curve; as a rule, active = well fitted activation curve with a large enough effect; inconclusive = small, poorly fitted or top-dose-only effect; inactive = flat fitted curve, though single readings scatter.

SMILES | D2 antag | D2 PAM-1 | D2 PAM-2 | D2 ag-1 | D2 ag-2 | D3 ag | D2 ag-3
O=C(CNC(=O)c1ccccc1)NCC(=O)OCC(=O)c1ccc(F)cc1 | nt | 7 | nt | nt | -7 | -4% | -4%
CC1CN(C(=O)CCC(=O)NCc2ccc(F)cc2)c2ccccc2S1 (stereo not drawn) | -10 | -1 | -3 | 0 | -2 | nt | nt
Cc1ccccc1CN1CCCN(CC(=O)Nc2ccc(F)cc2)S1(=O)=O | nt | nt | -12 | 0 | nt | nt | nt
CNC(=O)c1ccc(NC(=O)CC2SC(N3CCCC3)=NC2=O)cc1 (stereo not drawn) | 39* | 11 | -11 | 0 | 1 | -9% | -7%
Oc1ccc(CNCC2COc3ccccc3O2)cc1 (stereo not drawn) | 185* | -28 | -28 | 68* | 11 | -4% | 19%
CC(C)Oc1ccc(CNC(=O)c2ccc(NC(=O)N3CCSc4ncccc43)cc2)cc1 | nt | nt | -3 | 0 | nt | nt | nt
COc1cc(OC)c(OC)cc1/C=C/c1nc2cc3ccccc3cc2c(=O)n1-c1ccc(F)cc1F | nt | nt | -7 | 1 | nt | nt | nt
CCOC(=O)N1CCc2[nH]c3ccc(C)cc3c2C1 | -16 | -13 | 21 | 29 | 3 | -8% | 0%
COCCN1CSC(=S)N(Cc2ccco2)C1 | -7 | -9 | -6 | 0 | -1 | nt | nt
O=C(c1cccs1)N1CCN(C/C=C/c2ccccc2)CC1 | 69* | -22 | -24 | 53* | 5 | ? | ?
Cc1coc(C)c1C(=O)Nc1ccc2ccccc2c1 | 4 | -10 | 2 | 0 | -2 | -7% | -2%
CCOC(=O)C1CCCN(C(=O)Cn2nc(C)n3c(cc4c(OC)cccc43)c2=O)C1 (stereo not drawn) | 5 | 8 | -1 | 19 | ? | ? | 27%
Cc1cc(C(=O)NNC(=O)c2ccc(C(F)(F)F)cc2)no1 | 19 | -6 | 1 | 1 | -1 | -6% | -6%
CSCCC(NC(=O)COc1ccccc1)C(=O)N1CC(C)OC(C)C1 (stereo not drawn) | -14 | -1 | -4 | 0 | -2 | -6% | -2%
O=C(O)c1ccc(S(=O)(=O)c2ccc3c(c2)C(=O)N(c2ccc(O)cc2)C3=O)cc1 | -3 | -2 | -26 | 61* | 4 | 11% | 8%
Cc1cc(OCC(O)CN2CCN(c3ccccn3)CC2)cc(C)c1Cl (stereo not drawn) | 43* | 5 | -17 | 46* | ? | 6.3µM* | ?
CCc1nc2ccc(C(=O)NCc3ccc4c(c3)OCO4)cn2c1N(C)Cc1cccs1 | nt | -20 | nt | nt | 4 | nt | nt
COc1ccc(S(=O)(=O)N2CCCC2CNC(=O)C(=O)NC2CCCC2)cc1 (stereo not drawn) | nt | 4 | nt | nt | -1 | nt | nt
COc1ccc(-n2ccnc(NCc3ccc(C)cc3)c2=O)cc1OC | nt | nt | 10 | 0 | nt | nt | nt
CCC(=O)Nc1ccc(CC)cc1-c1nc2ccccc2n(Cc2ccccc2)c1=O | nt | nt | -6 | 1 | nt | nt | nt
COc1ccc(/C(N)=N/OC(=O)c2cccs2)cc1 | 2 | 7 | 3 | 1 | 9 | nt | nt
Cc1cc(NC(=O)CSCC(=O)Nc2cc(C(F)(F)F)ccc2N2CCOCC2)no1 | -19 | -4 | 7 | 0 | 3 | -6% | -2%
COc1ccc(CCNC(=O)C2Cc3ccccc3C(=O)O2)cc1 (stereo not drawn) | 8 | -4 | 9 | 1 | -1 | nt | nt
COc1ccc(OCc2cc(C(=O)N(C)CC3CCCCO3)no2)c(Cl)c1 (stereo not drawn) | 2 | -14 | -5 | -1 | -4 | nt | nt
FC(F)(F)c1ccccc1NC(=S)N1CCN(c2ccccn2)CC1 | -8 | 2 | -5 | 41* | -2 | 3% | 1%
SMILES | D2 antag | D2 PAM-1 | D2 PAM-2 | D2 ag-1 | D2 ag-2 | D3 ag | D2 ag-3
FC(F)(F)c1cc(-c2ccccc2)nc(NC2CCCC2)n1 | 11 | -5 | -10 | 58* | -3 | -7% | -1%
Cc1ccc(N(C(=O)COc2ccccc2C)S(=O)(=O)c2ccc(Cl)cc2)cc1 | nt | nt | -6 | 1 | nt | nt | nt
CCOC(=O)C1(Cc2ccccc2C)CCCN(C(=O)c2ccccn2)C1 (stereo not drawn) | -2 | 0 | -11 | 1 | -1 | nt | nt
C=CCc1cc(C)ccc1OCC(O)CN1CCN(c2ccccc2)CC1 (stereo not drawn) | 80* | -13 | -28 | 62* | 6 | 0.63µM* | 14%
COc1cccc(CN2CCC(C(=O)N3CCN(c4ccccc4F)CC3)CC2)c1OC | -14 | -8 | 9 | 27 | 3 | 2% | 8%
O=C(c1ccco1)N1CCN(CCOc2ccc(F)cc2)CC1 | -13 | 3 | 4 | -2 | 10 | nt | nt
O=C(NCCN1CCN(c2ccccc2F)CC1)c1ccc2nc3ccccc3c(=O)n2c1 | 57* | -10 | -28 | 67* | 5 | 28% | ?
CCOC(=O)N1CCN(C/C(Cl)=C/c2ccccc2)CC1 | 8 | 2 | -21 | 49* | ? | -1% | 16%
COC(=O)[C@@H](N)Cc1ccc(O)c(O)c1 | 81* | -6 | -21 | 74* | -8 | ? | 21%
CCCn1c(SCC(=O)NCCc2ccccc2)nnc1-c1cccnc1 | nt | -20 | nt | nt | -1 | nt | nt
Cc1c(C(=O)NCc2ccc(C(C)C)cc2)sc(=O)n1Cc1cccc(F)c1 | nt | 6 | nt | nt | -3 | nt | nt
O=C(COC(=O)c1ccc(CNS(=O)(=O)c2ccc(F)c(Cl)c2)cc1)NCC1CCCCC1 | 18 | -8 | -23 | 69* | 1 | 0% | -1%
COc1ccc(C)cc1NC(=O)CN1CCN(c2ccccc2F)CC1 | -9 | -14 | -25 | 0 | 0 | nt | nt
COC(=O)C1=C(C(=O)OC)C(C(=O)OC)C(C(=O)OC)C(C(=O)OC)(C(=O)OC)C(C(=O)OC)=C1C(=O)OC (stereo not drawn) | nt | 8 | nt | nt | -4 | nt | nt
c1ccc(CCN=C2CCCc3c2[nH]c2ccccc32)cc1 | 58* | 8 | -23 | 77* | 13 | ? | ?
CC(NC(=O)Cc1ccc(NC(=O)N2CCCCc3ccccc32)cc1)c1ccccc1 (stereo not drawn) | nt | nt | 18 | -2 | nt | nt | nt
COc1cccc(CN2CCC2(C)C(=O)Nc2ccc(Cl)c(Cl)c2)c1F (stereo not drawn) | nt | -3 | nt | nt | -4 | nt | nt
CCc1ccccc1NC(=O)CCc1c(C)nc2cc(-c3ccccc3)nn2c1C | nt | nt | 2 | nt | nt | nt | nt
CCN(CCCNC(=O)c1ccc(Sc2ccc(Cl)cc2)c(NC(C)=O)c1)c1cccc(C)c1 | nt | nt | -1 | 0 | nt | nt | nt
COCCCNC(=O)C1CCN(S(=O)(=O)c2c(C)noc2/C=C\c2ccc(OC)cc2)CC1 | 9 | -26 | -2 | 1 | 0 | nt | nt
